Whole data set: some 33,000 sequences, median “E-score (-0.5 to 0.5)” near -0.016, cut for the highest 2% near 0.3. Only a selection was taken, and the highest values are over-represented in it overall.
Molecular target: T1, Yer184c (UniProt P39961)
T1 sequence: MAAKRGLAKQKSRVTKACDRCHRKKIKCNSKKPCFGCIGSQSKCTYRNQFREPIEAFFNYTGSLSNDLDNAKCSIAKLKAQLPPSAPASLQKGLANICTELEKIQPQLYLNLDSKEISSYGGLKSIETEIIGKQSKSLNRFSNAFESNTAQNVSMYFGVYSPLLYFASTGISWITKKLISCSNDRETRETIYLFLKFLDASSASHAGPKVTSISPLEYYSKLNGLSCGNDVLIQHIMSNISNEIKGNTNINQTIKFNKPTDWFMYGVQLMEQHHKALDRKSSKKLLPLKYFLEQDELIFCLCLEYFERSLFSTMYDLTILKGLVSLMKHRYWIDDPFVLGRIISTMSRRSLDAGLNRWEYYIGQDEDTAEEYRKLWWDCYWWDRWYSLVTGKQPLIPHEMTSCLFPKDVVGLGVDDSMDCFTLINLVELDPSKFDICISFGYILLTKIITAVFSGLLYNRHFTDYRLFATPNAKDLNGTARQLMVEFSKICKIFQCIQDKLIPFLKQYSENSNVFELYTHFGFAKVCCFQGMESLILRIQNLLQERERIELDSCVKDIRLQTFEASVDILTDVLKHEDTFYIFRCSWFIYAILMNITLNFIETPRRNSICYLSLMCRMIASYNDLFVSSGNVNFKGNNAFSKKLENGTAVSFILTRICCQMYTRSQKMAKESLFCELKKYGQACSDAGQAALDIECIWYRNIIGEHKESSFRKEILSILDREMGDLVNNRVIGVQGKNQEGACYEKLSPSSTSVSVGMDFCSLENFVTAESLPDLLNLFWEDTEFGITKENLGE
Assay: PBM E-score (8-mer binding enrichment) (E-score (-0.5 to 0.5)); higher = stronger / more preferred TF binding
Settings: protein concentration: 100 nM; construct: GST-full length
Procedure: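 Universal 'all 10-mer' protein binding microarrays (Agilent AMADID 015681) probed with GST-tagged S. cerevisiae TFs (full-length or DBD) made by in vitro transcription/translation (PURExpress), about 100-200 nM. Bound TF was detected with fluorescent anti-GST. Each ungapped 8-mer (which stands for itself and its reverse complement) is scored by the PBM enrichment score (E-score), a modified Wilcoxon-Mann-Whitney statistic from -0.5 to +0.5, computed with the Universal PBM Analysis Suite. Scale: above 0.35 generally sequence-specific binding.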

Sequence	PBM E-score
TATCGGCA	0.213
GTGATAAA	0.179
AAGGCTGC	-0.0369
CGGAACAG	0.338
AGGCCTAA	0.0613
AACGCCTG	-0.104
AACGATGT	0.13
ACGGCTAA	0.233
CCGATTCG	0.358
ACGTTGCT	-0.0994
GTATACAA	0.125
CTCGGATA	0.305
AGCTCGGA	0.159
GAACGGAA	0.267
GCCCGGCC	0.242
ACGGCGTA	0.0111
ACGTTGCC	-0.14
GAGGAGCA	-0.0781
GCGGCTCA	0.2
AAGCTCCG	0.339
GAGGTGCC	0.0277
CAATTCCA	-0.0791
ACCCGAGG	-0.00171
AGGCGATG	-0.0512
ACCGGCCC	0.13

Sequence	PBM E-score
GGGAAGCA	-0.128
GTTGTACA	0.277
AACTTTCA	0.122
CCGAACGA	0.245
AAGCGACA	-0.0772
ATGTCCGG	0.373
ACCCGGTA	0.183
ACTTATAA	0.221
CCGACTTC	-0.243
CAGCCGAG	0.275
AGGATGAA	-0.0513
GACGGACA	0.121
ACAAGAAG	0.048
CGGATCAC	0.277
GATAAAAC	0.305
CCGGCAAA	0.374
CGATCACG	0.165
GCCGGCAA	0.424
TCGGAAAA	0.382
CGATATTA	0.343
GGGCGGTA	-0.0752
AAGCGCTA	0.0496
AAAACTGC	0.0178
GCTGGAAA	0.133
GCCGTAGA	0.322

Sequence	PBM E-score
CGGACAAC	0.373
ATGGACAT	0.0596
CCGTGAGG	-0.119
ATATCCGC	0.178
TACAATAA	0.14
AATTACCT	0.0235
GGACTGCC	-0.102
ATGCGGAA	0.271
AGGGAACC	-0.101
ATCTCCAG	-0.0032
GAACCGGA	0.349
ACGGATCC	0.288
GACGGAAC	0.125
CGGGCCCA	0.0473
ACGCCGAG	0.328
AGAAAACC	0.0683
CGATACAC	-0.00964
CCCGAAAC	0.0699
AAACGAGG	-0.124
AGGAACTA	-0.103
GCGGTTAA	0.0539
AATTCCCA	-0.123
ACGGCACC	-0.0473
CGGGCTAA	0.0904
GATCTTTA	0.106

Sequence	PBM E-score
AAGGCCGT	0.156
CATCGGCC	0.115
CCCCATCG	-0.0742
AGTAGCAT	-0.0361
ATTTCTCG	0.308
ACCGAGCC	0.221
ATATATAC	0.317
GCCGGGAC	0.263
ACCGGATC	0.229
CACTCCGC	-0.0284
CTGCCGGC	0.369
TCGGCGAA	0.294
TACTATGA	0.142
ATCGGAAC	0.291
TGCCGGAA	0.421
GCGGATCC	0.161
GCCGAAAA	0.439
ACCCAGTG	-0.306
TCCGTTAA	0.305
ATTAACCA	-0.114
ACTTCGGA	0.337
AGCCGGAC	0.339
AAGTGTCA	-0.293
CCGGCTGA	0.327
CCGAATTA	0.231

Sequence	PBM E-score
AAAATTAA	0.168
CGTCCGGA	0.323
GACCTAAA	0.0912
GGTCGGAA	0.225
GGGAACAC	0.221
AATTCCGG	0.387
TCCGGACA	0.431
AAACCGGT	0.216
AACCAAAC	-0.103
GACTGGTA	0.00991
AGCCAGTC	-0.153
GCTTTTCC	0.109
TCAGGAAA	0.112
GCAGCAGC	-0.0995
CAGAGCAG	-0.00548
CTAAAGGC	-0.0965
ACCAAAGC	0.0124
AACCGAAG	0.259
ACGGAAAA	0.309
GCAAGGGC	-0.274
ATGAAGCA	-0.0497
AAAGGCAT	0.141
TCCCGGCA	0.256
CAGTATAC	-0.0142
CCCGAGAA	0.234

Sequence	PBM E-score
AATGTTGT	-2e-05
CGGCATTA	0.416
AACAAGAA	0.257
CTGCCGGA	0.349
CACCCGGA	0.237
AGTAGCTC	-0.00154
AGCTAGCC	-0.0869
AACTGCAA	0.0848
GTCGCGAA	0.00034
AGGAACAC	0.161
AAATTATT	0.212
CCGGACCC	0.235
ATTCGGAA	0.353
GCGCGGCA	0.158
TCTCTTAA	0.126
CACGGCAG	0.0946
GATGTTCC	0.239
CGCGGAGA	0.308
CCACCGGA	0.346
ACCGAACG	0.235
CAGTGTGA	0.0148
GCCGAAAC	0.34
AGCCGCGC	0.103
ACCGAGGC	-0.0788
GACGCATA	0.0516

Sequence	PBM E-score
AGCCGAAC	0.279
ATTCTTTA	0.0489
GTGTGGGA	-0.0509
GCTTTCGA	-0.0696
CCGTGCGA	0.166
ATATACAA	0.219
AAAATTTA	0.228
ATTCCGGA	0.436
CACCAAAG	0.0906
AACGGATA	0.374
TGGCATAA	0.139
ACGCCGAT	0.151
CAGCCATG	-0.329
ATTCCGGC	0.393
GTTTTAAA	0.131
CGGTGCGA	0.00174
CATCTCCG	0.37
ATGGCCCC	-0.162
ATTTTCCC	0.00872
AATTGACA	0.0558
ATCGGCAT	0.267
AGGCGGAA	0.195
AAGGATAT	0.0287
CTTCGGTC	0.309
GTTCCACA	-0.0536

Sequence	PBM E-score
AAATTTAT	0.286
AATACCGG	0.336
TAGCACGA	0.0455
TCGCGGAA	0.137
ATAGCCGC	0.0602
CGGCACCC	0.048
GGCGCCAA	-0.0615
GGGAAAAC	-0.00619
GCTATAAC	-0.00042
AAAGGGCA	-0.226
GTACGAGA	-0.1
GATCTGGA	-0.0474
CAAACGGA	0.267
GCCGGTGA	0.235
ATGCCGAA	0.408
ATGGGCAC	-0.072
AAATCCGT	0.181
AGAGCCAT	-0.101
ATAATTAT	0.386
ACCGGCAA	0.222
CGGTACCG	0.32
AATATTCG	0.0897
AATCGGGT	0.173
ACTCTCGA	-0.0924
AGAACAAG	0.143

Sequence	PBM E-score
ATGATCAC	-0.0394
ATGCCGGG	0.244
CTGCCGCA	-0.117
AAGCCCAA	-0.106
AAAGGAAA	0.203
CCCTAAAA	-0.238
TTGATAAA	0.329
CACCGCGG	0.242
CTATATTC	-0.0128
CGGAAACC	0.188
AATTCCCT	-0.0636
AAATCGAT	0.0714
TCCGAGCA	0.329
GCCGGAAC	0.403
AAAACTTA	0.245
CAGTCGCG	-0.189
CCGGACCA	0.297
CTTGGTCC	0.0693
ACAGACGG	-0.11
CACGGACC	0.192
CGAGCCCC	-0.186
CCTCGGTA	-0.0209
CCGCCGCA	0.0998
ATCGGAAA	0.344
AAGGGGAC	-0.0399

Sequence	PBM E-score
GCCGATTA	0.274
CAAGCCGA	0.324
CGAGACGA	-0.0371
GATCTAGC	-0.195
CGGCCGAC	0.381
AGACCCAA	-0.134
CCGGACTC	0.341
GACCGGAA	0.232
CATGGTGC	-0.169
GGAACCGA	0.248
ACCGGCCG	0.413
AAATCCGC	-0.00733
CAGTCCCA	-0.171
ACGGCTTA	0.193
CGGCCGAA	0.415
GATTCCCA	-0.0287
AGACCTAT	0.0227
CTCCGAAC	0.323
CTCGGCGC	0.357
CCTCCGTA	-0.0207
CTCGCGAC	-0.064
CCGAGAAA	0.351
AGACTAAG	-0.0179
ATCTCCGA	0.36
AGGTATTG	-0.0873

Sequence	PBM E-score
AGGACCTG	-0.174
CGATTCAA	-0.0538
CATCCGCA	0.108
ATGATAAA	0.271
GAGCCCGA	0.0143
CAAAATTA	0.212
CTTAGCAA	0.0294
AGGAGATA	-0.134
CCTAATGC	-0.233
ATCGGCCG	0.388
ATTTATTA	0.216
CACGGCCA	0.131
ATGCGGCG	0.0251
ATCCGAAG	0.302
AAGCTAAT	0.162
CCGGTTAA	0.297
GGCGGGAA	0.0413
ATTTCTTC	0.315
ATCTCGGC	0.37
GTATAAAC	0.256
ATAGAACA	-0.0179
GAGCCGTA	0.307
GGACCCAA	-0.081
GTGCACAC	-0.194
ATATCCGA	0.343

Sequence	PBM E-score
ATCGGAAG	0.211
GAAAGAGC	-0.0552
GATGAGCC	-0.0364
CAATTCAG	-0.0853
ACAGAACT	0.116
CGGGAAAC	0.286
AACAGAAC	0.163
GTTATAAA	0.0949
TCGGACGA	0.278
GTCCGAGA	0.333
ATTCGGCC	0.292
GGACGGAA	0.0833
CCGAGCGA	0.244
CATCAGAG	-0.0413
CGGCCGCA	0.277
CCGGCCAC	0.24
CACCGGGA	0.152
CCGGACAA	0.29
GCGGGGAA	-0.0187
CCGGAATC	0.336
AGACTCTA	-0.124
CTTTATTC	0.0145
CCGGGTTA	0.25
GATCCGCC	0.0797
CCATCCGA	0.0749

Sequence	PBM E-score
ACCCCGCG	-0.119
AGAGAGTG	-0.158
CGTCAACC	-0.137
ACCGGCAG	0.0457
TTACCGAA	0.336
GATAATTA	0.318
ACCGAAAA	0.349
CGCCGAAC	0.345
AGCCACTA	-0.112
ATCCGCGG	0.359
CTCCCACA	-0.184
TCGGTAGA	0.307
CTTTAATA	0.245
GCTGAACC	0.0738
GCATCCGA	0.176
CGAGGTTC	0.116
ACCGGCCA	0.173
CTTTATAA	0.0517
CCGGAAAG	0.312
GCACGGAA	0.159
GGTAAGCA	-0.146
AGTCCGGG	0.212
GAGGCTGA	-0.172
CCTTCGGA	0.327
CTCGGCAG	0.31

Sequence	PBM E-score
GGACGCCC	-0.106
TACCGGCA	0.251
CGAACTAC	0.0997
ATTGTTTG	0.137
ACCGAACA	0.259
ACGGATCG	0.0937
ACTATGCA	-0.111
TACTAGTA	0.338
AGCGGCCA	-0.161
ATATAAAG	0.0639
GGTCCGGA	0.376
GCGGAAGC	0.105
GACACTCA	-0.0521
CTTCTTGA	-0.0452
CGGTACCA	0.0778
AAGCGTGT	-0.217
ACCCGGCA	0.187
CGGAGCGC	0.107
ATCCGAGA	0.252

From the supplement of paper PMC3334620
